Test results published in PubChem BioAssay AID687001 (Broad Institute, 2013).
Measured potencies and affinities stand elsewhere. Activity calls are given as the source filed them.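 Rule for the calls: active = signal-lowering compounds whose fitted half-maximal concentration is at or below twice the top tested dose in every run; inconclusive = runs disagree, flat 30 to 70% inhibition, or poor curve fit; inactive = the rest.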

These molecules were tested against Protein S100-A4 (Homo sapiens) (UniProt P26447) (assay: S100A4-myosin IIA binding inhibitor potency, dose response, biochemical, fluorescence polarization, cherry-picked hits (AID 687001)). Conditions: FP, S100A4/TAMRA-myosin IIA peptide binding; series mostly up to 11 µM.
Chain of Protein S100-A4 (Homo sapiens) (P26447 whole entry, looked up): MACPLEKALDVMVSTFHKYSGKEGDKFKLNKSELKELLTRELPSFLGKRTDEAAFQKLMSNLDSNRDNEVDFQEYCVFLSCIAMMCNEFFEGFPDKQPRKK

outcome, inactive:
CCOc1cc(CNCc2ccccc2)ccc1OCc1ccc(Cl)cc1, CC(=O)N1[C@H](C(=O)N[C@H](C)c2ccccc2)[C@@H](CO)[C@@H]2Cn3c(cccc3=O)[C@@H]21, CCS(=O)(=O)Nc1ccc2c(c1)C(=O)N(C)C[C@@H](OC)[C@@H](C)CN(C(C)=O)[C@H](C)CO2, C[C@H](CO)N1C[C@H](C)[C@@H](CN(C)Cc2ccc(Cl)c(Cl)c2)Oc2c(NS(=O)(=O)c3cccs3)cccc2C1=O, COc1ccccc1CN1[C@H](CO)[C@H]2c3ccccc3N(C(=O)c3cccnc3)C[C@H]21, CC(C)CC#Cc1ccc([C@H]2[C@H]3CN(C(=O)Cc4cccnc4)CC(=O)N3[C@H]2CO)cc1, COc1ccc(S(=O)(=O)N(C)C[C@H]2Oc3ncc(-c4ccncc4)cc3C(=O)N([C@@H](C)CO)C[C@H]2C)cc1, COC(=O)C(c1ccccc1)C(CC(=O)c1ccccc1)c1ccccc1 (centres undefined), CCCc1cn(CC[C@@H]2CC[C@H](NC(=O)C3CCCC3)[C@H](CO)O2)nn1, Cc1cc(C(=O)NC2CCCN(Cc3ccc(Cl)cc3)C2)n(C)n1 (centres undefined), CN1CCN(S(=O)(=O)c2cccc(C(=O)NC3CCCC3)c2)CC1, Cc1ccc(S(=O)(=O)Nc2ccc3c(c2)C(=O)N([C@@H](C)CO)C[C@@H](C)[C@@H](CN(C)S(=O)(=O)c2cn(C)cn2)OCCCC[C@@H](C)O3)cc1, Cc1ccc(CNc2cnccn2)s1, CCCCSc1nnc(-c2ccccc2N)c(=O)[nH]1, C=C(C)n1c(=O)n(Cc2ccccc2C)c2ccccc21, CCC(=O)N1CCC(C)(C(=O)NCc2ccc(F)cc2)C1 (centres undefined), COc1ccc(N(CC(=O)NC2CCCCC2)C(=O)CNC(=O)c2cccs2)cc1OC, COC(=O)C[C@@H]1CC[C@H](NC(=O)c2cnccn2)[C@@H](CO)O1, Cc1cnc(C(=O)OCC(=O)c2ccccc2)cn1, CN1C(=O)c2cc(NC(=O)c3ccccc3Cl)ccc2OC[C@@H]2O[C@@H](CC(=O)NCC(F)(F)F)CC[C@H]21, CSC[C@H]1CN(Cc2cccnc2)C(=O)[C@@H]1CC(=O)Nc1ccc(Br)cc1, O=C(Nc1ccc(Cl)cc1)N[C@H]1CC[C@H](CCNC(=O)c2ccccc2F)O[C@@H]1CO, Cc1nc2ccccc2nc1CC(O)(c1ccccc1)c1ccccc1, COC(=O)c1c(NC(=O)CCN2CCOCC2)sc2c1CCCC2, C[C@@H]1CN([C@@H](C)CO)S(=O)(=O)c2ccc(-c3ccccc3)cc2O[C@H]1CN(C)Cc1cccc(F)c1, Cc1ccc(NC(=O)COC(=O)c2ccccc2F)cc1S(=O)(=O)N1CCCCC1, CC(C)[C@H](NC(=O)N1CCn2c1nc1ccccc12)C(=O)NCc1ccccc1Cl, CN1C(=O)c2cc(NC(=O)Cc3cccs3)ccc2OC[C@H]2O[C@H](CC(=O)N[C@H]3CCN(Cc4ccccc4)C3)CC[C@@H]21, CC(NC(=O)COC(=O)c1cc([N+](=O)[O-])ccc1N1CCOCC1)c1ccc(F)cc1 (centres undefined), COc1ccc(CN2CCC(C(=O)Nc3ccc(Oc4cccnc4)cc3)CC2)c(C)c1C, CCC(=O)Nc1ccc2c(c1)OC[C@H](C)N(C(=O)CC1CC1)C[C@H](C)[C@H](OC)CN(C)C2=O, COc1cccc(NC(=O)CN(C)C(=O)c2ccc(N3CCCCC3)c([N+](=O)[O-])c2)c1, CN(CCC#N)C(=O)COC(=O)[C@H](Cc1ccccc1)N1C(=O)c2ccccc2C1=O, Cc1ccc(C)c(N2CCN(S(=O)(=O)c3c(C)[nH]c(C)c3C(=O)N3CCCCC3)CC2)c1, CN(C)C(=O)c1ccc(-c2ccc([C@@H]3[C@@H](CO)N4CCCCN(CC5CC5)C[C@@H]34)cc2)cc1, CCOC(=O)N1CCN(S(=O)(=O)c2ccc(C)c(C(=O)NC3CCCCC3)c2)CC1, Cc1cc(C)nc(NC(=O)CCN2C(=O)c3ccccc3S2(=O)=O)n1, CCCC(=O)Nc1ccc2c(c1)C(=O)N(C)C[C@H](OC)[C@H](C)CN(Cc1ccccc1)[C@H](C)CO2, O=C(N[C@H]1CC[C@@H](CCNS(=O)(=O)Cc2ccccc2)O[C@H]1CO)c1ccccc1F
